About 83,000 compounds went through this panel and 20% of them were active in at least one assay; those are over-represented in the sample as a whole.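 Results are percent growth after 48 hours of single-concentration exposure. 100 means growth as in untreated cells, lower positive values show inhibition; negative values down to -100 show cell death.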 A number with no mark means an inactive call. Active and inactive are the calls of the source. How the source made its calls: active means growth percent below 10; inactive means the rest.
The molecules below were run on A549/ATCC NSCLC (assay: NCI-60 one-dose screen, 48 h (100 = growth as untreated, 0 = no growth, -100 = all killed)). Conditions: 10 µM unless noted.

Row | SMILES | growth
1 | COc1cc2oc(-c3cccc(NC(=O)c4cc(N)ccc4Cl)c3)cc(=O)c2c(OC)c1OC | 103%
2 | CC(C)(C)n1cc(-c2ccnc(NCCCNS(=O)(=O)c3cccc(F)c3)n2)c(-c2ccc(Cl)c(O)c2)n1 | 93.6%
3 | COc1cccc2cc(-c3cc4ccccc4[nH]3)/c(=N\NC(=O)c3ccc(Cl)cc3)oc12 | 39.8%
4 | Nc1nc(Nc2ccccc2SSc2ccccc2Nc2nc(N)nc(-c3ccc4ccccc4c3)n2)nc(-c2ccc3ccccc3c2)n1 | 2.94% (active)
5 | O=C(CN1CCN(c2cc(=O)n(-c3ccccc3)c3ccccc23)CC1)Nc1nc(-c2ccccc2)cs1 | 56.2%
6 | CC(Nc1c(C#N)cnc2ccc(-c3cnc(N)nc3)cc12)c1ccccc1 (centres undefined) | 11.6%
7 | CC(=O)Nc1cccc(Nc2nc(N[C@H](C)c3ccccc3)c3ccccc3n2)c1 | 40.7%
8 | CNC1CCc2c(sc(NC(=O)c3ccc(C(C)(C)C)cc3)c2C(N)=O)C1 (centres undefined) | 31%
9 | COc1cc(OC)cc(C(=O)Nc2cccc(C#Cc3cccc4[nH]nc(N)c34)c2)c1 | 33.7%
10 | COc1c(N2CC3CCCNC3C2)c(F)cc2c(=O)c(C(=O)N/N=C/c3ccccc3)cn(C3CC3)c12 (centres undefined) | 101%
11 | COc1ccccc1-n1cc(C#N)c(N)c1C(=O)c1ccc(Br)cc1 | 78.6%
12 | Nc1nc(-c2cccc([N+](=O)[O-])c2)c(N=Nc2ccccc2)s1 | 60%
13 | COc1ccc(-c2nc3ccc(-c4nnc(SCC(=O)Nc5ccc(C(=O)/C=C/c6ccc(Cl)cc6)cc5)o4)cc3[nH]2)cc1 | 105%
14 | CCCCCCCn1cc2c(NCCc3ccccc3)ncnc2n1 | 98.2%
15 | COc1ccc(-c2nc3cc(Cl)c(Cl)cc3n2CC(=O)N=Nc2c(O)[nH]c3ccc(OC)cc23)cc1 | 59.8%
16 | CN1CCN(Cc2ccc(NC(=O)c3cncc(C#Cc4cnn5cccnc45)c3)cc2C(F)(F)F)CC1 | 5.71% (active)
17 | Cc1cc(C)c(N2C(=O)CC(Nc3ccc(Cl)cc3Cl)C2=O)c(C)c1 (centres undefined) | 104%
18 | CC(=O)Nc1cccc(Nc2nc(N[C@@H](C)c3ccccc3)c3ccccc3n2)c1 | 19.9%
19 | COc1cc(-c2nn(C(C)(C)C)cc2-c2ccnc(NCCCNS(=O)(=O)c3cccc(F)c3)n2)ccc1Cl | 50.7%
20 | NC(=O)c1cccc(-n2ccc3cc(NC(=O)Nc4ccc(N5CCOCC5)c(C(F)(F)F)c4)ccc32)n1 | 10.5%

Row | SMILES | growth
21 | O=S(=O)(Nc1cccc2ccccc12)c1ccc(-c2cnc(C3CC3)o2)cc1 | 27.2%
22 | CCOC(=O)c1c(N)c(C#N)cn1-c1cc(OC)c(OC)c(OC)c1 | 101%
23 | COc1ccc([C@H]2c3[nH]c4ccccc4c3C[C@H]3C(=O)N(C4CCN(Cc5c(Cl)cccc5Cl)CC4)CC(=O)N23)c(OC)c1 | 91.1%
24 | COc1ccc2c(c1)c(-c1cc(N)n3nc(-c4cn(C)c5ccc(OC)cc45)cc3n1)cn2C | 46.1%
25 | COc1cc2c(cc1OC)C(Sc1ccc(C)cc1)c1c(nc(N)c(C#N)c1N)O2 (centres undefined) | -38% (active)
26 | C[C@@H](Nc1c(C#N)cnc2ccc(-c3cnc(Cl)c(NS(C)(=O)=O)c3)cc12)c1ccccc1 | 4.78% (active)
27 | Cc1ccc(NC(=O)N[C@@H](Cc2cc(F)cc(F)c2)C(=O)NC2C(=O)N3C[C@H](O)C[C@H]3C(=O)N3CCCC[C@H]3C(=O)N[C@@H](CO)C(=O)N3C[C@H](C)C[C@H]3C(=O)O[C@H]2C)c(F)c1 (some centres undefined) | 73.4%
28 | O=C(NCc1ncc[nH]1)c1ccc(-c2nc3ccc4[nH]ncc4c3c3c2CCCC3)cc1 | 48.2%
29 | CCO/C=N/C1=C(C#N)C(c2ccc(F)cc2)c2sc3c(C)cccc3c2O1 (centres undefined) | 22.4%
30 | c1cn2c(ccc3nc(-c4cn[nH]c4)c4c(c32)CCCC4)n1 | 62.5%
31 | O=c1[nH]c2ccccc2cc1CSc1ccccc1Nc1nccc(-c2ccc(Cl)cc2)n1 | 95.4%
32 | Cn1ccnc1C(=O)/C=C/c1ccc(NC(=O)c2c(F)c(F)c(F)c(F)c2F)cc1 | 101%
33 | Cc1noc(C)c1CSc1nc2ccccc2n1-c1ccccc1 | 91.2%
34 | Cn1cc(CNc2nc3ccc(OC/C(=C/F)CN)cc3o2)ccc1=O | 108%
35 | CC(C)(C)CC(C)(C)n1nnnc1C(Nc1nccs1)c1cc2cccc3ccc4cccc1c4c32 (centres undefined) | 107%
36 | COc1ccc(/C(N)=N/C(N)=N/c2nc3ccccc3s2)cc1 | 33.1%
37 | COc1ccc(-c2nn(-c3ccc(S(C)(=O)=O)cc3)cc2/C=N/O)cc1 | 105%
38 | CCOc1cccc(-c2nc3sccn3c2-c2ccnc(S(C)(=O)=O)n2)c1 | 102%
39 | O=C(c1ccc(Cl)cc1)C1[C@H](c2ccc(Cl)cc2)[C@@H](c2ccccc2)NC12C(=O)Nc1ccccc12 (some centres undefined) | 42.6%

— PubChem BioAssay (NCI)
